# Source: PubChem
# SENP8 block-1 – human SENP8 protease inhibitors, primary screen, biochemical, fluorescence, Nedd8 protein substrate, uHTS; Sentrin-specific protease 8 (Homo sapiens), Q96LD8; recombinant SENP8; inhibition, % at 20 µM; hit rate 0.64% among 360,000; AID 602440, 2012; in the data active = inhibition mostly above about 40%, no sharp cut-off; inactive = mostly below about 27%
# Target sequence (Q96LD8 whole entry, looked up): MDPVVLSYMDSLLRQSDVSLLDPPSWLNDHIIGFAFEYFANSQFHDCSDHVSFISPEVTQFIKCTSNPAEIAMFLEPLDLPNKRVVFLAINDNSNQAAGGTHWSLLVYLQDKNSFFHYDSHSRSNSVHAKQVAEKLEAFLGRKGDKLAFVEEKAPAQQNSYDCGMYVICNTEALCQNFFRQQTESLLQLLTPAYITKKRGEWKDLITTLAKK
# SENP6 block – SENP6 protease inhibitors, primary screen, biochemical, luminescence, uHTS; Sentrin-specific protease 6 (Homo sapiens), Q9GZR1; Recombinant SENP6 catalytic domain, aminoluciferin luminescence; inhibition, % at 10 µM; hit rate 1.8% among 330,000;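 active = inhibition above about 50% at the single tested dose, limit read from the data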;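 note: plate controls were DMSO wells with enzyme for no effect and DMSO wells lacking enzyme for full effect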
# Target sequence (Q9GZR1 628-1112 limits assumed): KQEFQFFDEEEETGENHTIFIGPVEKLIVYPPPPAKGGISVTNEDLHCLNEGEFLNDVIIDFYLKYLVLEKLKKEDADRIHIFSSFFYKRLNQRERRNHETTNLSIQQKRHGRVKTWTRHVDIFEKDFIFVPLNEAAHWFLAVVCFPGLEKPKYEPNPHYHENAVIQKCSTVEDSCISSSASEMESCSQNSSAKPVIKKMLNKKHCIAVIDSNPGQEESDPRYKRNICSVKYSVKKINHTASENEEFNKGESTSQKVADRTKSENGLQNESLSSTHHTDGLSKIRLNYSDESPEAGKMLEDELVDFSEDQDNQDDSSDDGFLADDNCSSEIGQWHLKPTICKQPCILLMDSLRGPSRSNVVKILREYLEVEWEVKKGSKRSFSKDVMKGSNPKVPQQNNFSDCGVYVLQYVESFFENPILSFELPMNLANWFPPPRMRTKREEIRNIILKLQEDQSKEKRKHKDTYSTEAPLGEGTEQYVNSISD
# SENP8 block-2 – SENP8 protease inhibitors, primary screen, biochemical, luminescence; Sentrin-specific protease 8 (Homo sapiens), Q96LD8; AID 2540, 2010; hit rate 1.2% among 330,000; inhibition, % at 10 µM; purified SENP8, Z-RLRGG-aminoluciferin cleavage; in the data active = inhibition above about 50%
# HSP90 inh – HSP90 inhibitors, primary screen, cell lysate, luminescence. hit rate 0.91% among 290,000. Rabbit reticulocyte lysate, luciferase refolding luminescence, 3 h. inhibition, % at 5.6 µM. AID 1789, 2009;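 active = inhibition above the screen-wide mean plus 3 SD, computed separately per campaign, cut at about 16% in these data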;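 note: 0% = DMSO wells and 100% = 60 µM geldanamycin wells; inhibitors lower the luminescence because luciferase stays unfolded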
# SENP7 inh – SENP7 protease inhibitors, primary screen, biochemical, luminescence, uHTS. Sentrin-specific protease 7 (Homo sapiens), Q9BQF6. recombinant SENP7, Z-RLRGG-aminoluciferin luminescence, 40 min. inhibition, % at 5 µM. hit rate 1.5% among 330,000. AID 434973, 2010;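 active = inhibition above about 50% at the single test dose, limit read from the data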;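 note: plate controls were DMSO with enzyme for no effect and no enzyme buffer wells for full effect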
# SENP8 confirm – SENP8 protease inhibitors, retest, confirmation, biochemical, luminescence, single concentration; shares compounds with SENP7 inh; Recombinant SENP8, Z-RLRGG-aminoluciferin luminescence, 60 min; inhibition, % at 12.5 µM; hit rate 40% among 6,200;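 active = mean inhibition across replicates above about 50%, limit read from the data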
# SENP6 conf – SENP6 protease inhibitors, confirmation, biochemical, luminescence, single concentration; shares compounds with SENP7 inh; recombinant SENP6, Z-RLRGG-aminoluciferin luminescence; inhibition, % at 12.5 µM; hit rate 58% among 6,200; AID 488915, 2010
# SENP7 conf – SENP7 protease inhibitors, retest, confirmation, biochemical, luminescence, single concentration. shares compounds with SENP7 inh. recombinant SENP7, Z-RLRGG-aminoluciferin luminescence, 40 min. inhibition, % at 12.5 µM. hit rate 69% among 6,200. AID 488917, 2010
# Casp3 SENP sel – caspase-3 protease inhibitors, confirmation, selectivity assay for SENP inhibitor project, biochemical, single concentration | hit rate 60% among 6,200 | shares compounds with SENP7 inh | purified caspase-3, Z-DEVD-aminoluciferin luminescence, 60 min | inhibition, % at 12.5 µM;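 active = mean inhibition above about 50%, limit read from the data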;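 note: plate controls were enzyme with DMSO for no effect and wells without caspase-3 for full effect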
# Luc interf – interferes with luciferase luminescence in SENP counter-screen; Pre-incubated SENP8/Z-RLRGG-aminoluciferin, luciferase luminescence interference; shares compounds with SENP7 inh; hit rate 39% among 6,200; inhibition, % at 12.5 µM;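 active = mean inhibition above about 50% when retested at one dose, limit read from the data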;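 note: plate controls were DMSO wells with completed reaction for no effect and substrate without enzyme for full effect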
# * marks the source's active call; other numbers are inactive results; i = inactive; . = no result given. Sampled rows, rich in hits. Any-hit rate of the full collection: about 2.8%.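 Rule for the calls, unless noted: active = mean inhibition above about 50% in the one-dose retest (limit read from the data); inactive = the rest.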
SMILES,SENP8 block-1,SENP6 block,SENP8 block-2,HSP90 inh,SENP7 inh,SENP8 confirm,SENP6 conf,SENP7 conf,Casp3 SENP sel,Luc interf
CC(C)n1nnc(-c2ccc(OCc3ccccc3F)cc2)n1,-0.7,90.4*,90.4*,0.4,90.3*,-7.6,91.3*,99.5*,82.3*,61.8*
NC(=O)C1=C(c2ccccc2)c2ccccc2C1=O,-7.9,.,.,.,.,.,.,.,.,.
O=c1oc(-c2ccccc2)nc2sc3c(c12)CCCC3,-35.4,94.3*,91.7*,4.7,95.7*,61.7*,48.1,39.6,80.9*,32.9
COc1ccccc1/C=C/C(=O)NCC(=O)N=Nc1c(O)[nH]c2ccccc12,16.2,12.8,11.3,-0.4,1.7,.,.,.,.,.
COc1ccc(Nc2nc3ccccc3n2C)cc1,12.2,55.5*,32.7,-2.5,34.8,20.6,22.4,69.0*,71.5*,48.9
COc1ccc(-c2noc(CN3CCCC(OCc4ccccn4)C3)n2)cc1 (stereo unspecified),-7.6,-0.4,-2.3,3.5,-3.6,.,.,.,.,.
Cc1ccc(C(=O)Nc2ccccc2C(=O)N2CCCCCC2)cc1,11.8,-4.9,-2.0,-2.0,-3.3,.,.,.,.,.
O=C(NCCCN1CCOCC1)c1sc2cc([N+](=O)[O-])ccc2c1Cl,13.4,62.4*,4.9,0.5,-1.5,-7.7,-5.3,-9.4,4.5,0.1
COc1ccc(-c2nc(C#N)c(NCCc3ccccc3)o2)cc1OC,i,72.5*,57.4*,-0.2,58.8*,6.5,66.0*,90.4*,56.1*,58.7*
O=C(OCc1ccccc1)N(CCCCN(CCCNCc1ccccc1)C(=O)OCc1ccccc1)CCCNCc1ccccc1,22.9,.,.,.,.,.,.,.,.,.
Cc1cccc(NC(=O)c2snc3c(=O)[nH]cnc23)c1,.,40.6,15.4,0.8,5.1,.,.,.,.,.
Cc1cccc(N(C)S(=O)(=O)c2c(C)noc2C)c1,-22.1,-1.1,-4.6,-4.4,2.8,.,.,.,.,.
O=c1[nH]c(-c2cccnc2)nc2sc(-c3ccccc3)cc12,-400.4,33.2,42.6,5.1,38.9,.,.,.,.,.
COc1n[nH]c(C(=O)Nc2cc(Cl)ccc2Cl)c1[N+](=O)[O-],14.1,55.4*,6.8,-4.0,9.6,19.4,17.6,41.5,26.0,6.3
Cc1cccc(NC(=O)/C=C/c2cccs2)n1,6.6,67.2*,36.1,15.8,71.5*,56.3*,54.6*,84.0*,76.7*,66.0*
CCCCn1c(SCC(=O)c2ccc(OC)c(OC)c2)nc2cc(S(N)(=O)=O)ccc21,11.1,4.1,5.6,1.5,6.3,.,.,.,.,.
COc1cccc(C(=O)Nc2cc(C)on2)c1,14.5,.,.,.,.,.,.,.,.,.
O=C(Nc1nnc(SCC(=O)N2CCCCC2)s1)c1ccccc1F,-2.6,99.2*,-13.2,-1.4,-6.2,-6.0,-9.9,-12.1,1.2,2.6
O=C(CSc1nnc(C2CC2)n1Cc1ccccc1)N1CCN(S(=O)(=O)c2ccccc2)CC1,-3.7,-8.9,-2.7,1.8,-3.0,.,.,.,.,.
O=C(NC1CCCCC1)C(Cc1ccccc1)N1C(=O)C2C3CCC(C3)C2C1=O (stereo unspecified),3.4,7.1,6.0,-1.0,79.5*,7.0,5.0,-5.2,-5.0,-11.9
N#CC1=C(N)Oc2n[nH]c(-c3ccccc3)c2C1c1ccsc1 (stereo unspecified),28.6,-6.2,-0.2,-0.9,5.6,.,.,.,.,.
COc1ccc(C(=O)Nc2sc3c(c2C#N)CCN(C(C)=O)C3)cc1,-362.2,78.9*,4.3,1.2,6.2,-21.2,-15.7,-5.0,-7.1,-4.0
COC(=O)c1sccc1NC(=O)Cc1ccc(OC)cc1,12.7,51.3*,23.2,-7.1,42.2,48.7,43.8,79.2*,62.7*,57.9*
O=C(Nc1sc2c(c1C(=O)O)CCC2)c1ccccc1,-58.6,88.1*,94.1*,0.1,92.2*,46.2,98.6*,102.8*,97.3*,85.2*
Nc1ccc2oc(-c3ccccn3)nc2c1,-68.9,-6.4,-4.6,1.0,2.0,.,.,.,.,.
SMILES,SENP8 block-1,SENP6 block,SENP8 block-2,HSP90 inh,SENP7 inh,SENP8 confirm,SENP6 conf,SENP7 conf,Casp3 SENP sel,Luc interf
C[C@@H]1CN([C@H](C)CO)C(=O)c2cc(Br)cnc2O[C@H]1CN(C)C,-17.2,.,.,.,.,.,.,.,.,.
N#Cc1ccc(OCc2ccc(C(=O)O)o2)cc1,6.2,23.7,12.4,2.1,16.6,.,.,.,.,.
COc1ccc(C[C@H]2CN3C(=NC[C@H]3Cc3ccccc3)N2CCNC(=O)c2ccc(C)c(Br)c2)cc1,22.2,-20.4,-16.2,.,-11.6,.,.,.,.,.
O=C(Cn1c(/C=C/c2ccccc2)nc2ccccc21)Nc1ccc(F)cc1,-304.3,3.9,1.0,4.3,1.2,.,.,.,.,.
CSCC[C@@H](CO)NC(=O)[C@H]1O[C@@H](n2ccc(N)nc2=O)[C@H](O)[C@@H]1O,15.9,.,.,.,.,.,.,.,.,.
Nn1c(-c2cccs2)nc2sc3c(c2c1=O)CCCC3,-408.8,89.7*,71.4*,-1.0,58.8*,30.8,69.9*,90.1*,60.1*,27.2
CCS(=O)(=O)c1ccc2oc(Nc3ccccc3Cl)nc2c1,10.5,94.6*,91.4*,4.2,92.3*,73.7*,92.1*,99.2*,93.6*,26.0
Cc1c(NC(=O)CN(c2ccc(F)cc2)S(=O)(=O)c2ccccc2)c(=O)n(-c2ccccc2)n1C,0.9,-1.6,3.7,8.7,2.2,.,.,.,.,.
O=C(CSc1ncccc1-c1nc2ccccc2[nH]1)N1CCc2ccccc21,-178.6,-0.3,-11.0,11.2,55.4*,4.3,-2.3,16.0,11.4,5.6
CC(C)CCNS(=O)(=O)c1ccc(-c2ccc(S(=O)(=O)NCCC(C)C)cc2)cc1,6.6,-38.8,-1.6,2.6,-1.5,.,.,.,.,.
O=C(Nc1ccccc1)N1CC=C(c2ccc(F)cc2)CC1,-20.9,51.5*,0.3,-5.0,34.6,24.7,18.4,58.8*,30.1,42.3
O=C(Nc1ccc2c(c1)OCO2)c1cccc(F)c1,12.8,79.4*,46.1,-3.1,75.9*,54.5*,54.3*,86.6*,81.7*,70.4*
CC1(C)CC2(CC(c3ccccc3)c3ccc(O)cc3O2)NC(=S)N1 (stereo unspecified),5.9,-18.2,-3.3,1.2,-13.4,.,.,.,.,.
Cc1ccccc1CS(=O)(=O)c1ccc(C(=O)N2CCC(C)CC2)cc1[N+](=O)[O-],8.5,-10.8,-2.4,-1.2,-2.7,.,.,.,.,.
